We go through 39 compounds from PubChem BioAssay AID651699 (Sanford-Burnham Center for Chemical Genomics, 2012).

The campaign covered roughly 360,000 compounds. About 2,100 (0.58%) were called active. For the sample, actives were picked, then their nearest neighbours and some compounds at random. Unmarked numbers belong to inactive results. Cut-off read from the data, not from the text of the source: active = inhibition above about 36%; inactive = the rest.

Chain of NEDD8-conjugating enzyme Ubc12 (Homo sapiens) + NEDD8-activating enzyme E1 regulatory subunit (Homo sapiens) (P61081 whole entry, looked up): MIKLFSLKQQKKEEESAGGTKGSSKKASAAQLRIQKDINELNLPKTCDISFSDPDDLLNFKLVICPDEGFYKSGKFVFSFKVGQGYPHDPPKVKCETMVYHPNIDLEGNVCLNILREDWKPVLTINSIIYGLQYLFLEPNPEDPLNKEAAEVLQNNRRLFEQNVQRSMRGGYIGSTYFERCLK
Chain of NEDD8-conjugating enzyme Ubc12 (Homo sapiens) + NEDD8-activating enzyme E1 regulatory subunit (Homo sapiens) (Q13564 whole entry, looked up): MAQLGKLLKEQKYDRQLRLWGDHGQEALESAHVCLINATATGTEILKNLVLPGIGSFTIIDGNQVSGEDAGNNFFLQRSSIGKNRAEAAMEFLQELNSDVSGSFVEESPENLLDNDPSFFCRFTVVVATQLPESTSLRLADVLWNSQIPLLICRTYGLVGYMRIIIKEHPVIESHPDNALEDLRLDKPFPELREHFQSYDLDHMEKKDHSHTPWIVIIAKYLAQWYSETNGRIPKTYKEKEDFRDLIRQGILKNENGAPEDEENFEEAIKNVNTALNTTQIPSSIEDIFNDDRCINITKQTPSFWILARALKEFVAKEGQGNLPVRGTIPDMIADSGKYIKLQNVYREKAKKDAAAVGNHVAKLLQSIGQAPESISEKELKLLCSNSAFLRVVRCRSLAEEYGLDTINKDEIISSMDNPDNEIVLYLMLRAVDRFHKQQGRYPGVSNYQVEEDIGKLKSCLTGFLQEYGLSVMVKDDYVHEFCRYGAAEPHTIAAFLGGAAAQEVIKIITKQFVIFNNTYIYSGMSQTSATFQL

This assay addresses NEDD8-conjugating enzyme Ubc12 (Homo sapiens) + NEDD8-activating enzyme E1 regulatory subunit (Homo sapiens) (UniProt P61081+Q13564). Description: inhibitors of cullin neddylation, primary screen, biochemical, TR-FRET, uHTS, NAE and Ubc12 (AID 651699). As to conditions: at 25 µM, stronger effect = higher value. On the technique in general: Time-resolved FRET reads energy transfer from a long-lived donor to a nearby acceptor.
With `COc1ccc(-c2cc3c(c4c2ccn4C)C2CCC3C2)cn1` (centres undefined), the inhibition was -50.3%. Next, `CCN(c1ccccc1)S(=O)(=O)c1ccc(OCC(=O)N2CCCC2)cc1`: -24.7%; `CCN(/N=C/c1ccccc1)c1cc(=O)n(C)c(=O)[nH]1`: 14.3%; `Cc1ccc(NC(=O)CC2C(=O)N(Cc3ccccc3)C(=S)N2NC(=O)c2cccc(F)c2)c(C)c1` (centres undefined): 2.05%. For the compound `COc1ccc(N2C(=O)CC(Sc3n[nH]c(-c4ccc(C)cc4)n3)C2=O)cc1` (centres undefined), the inhibition was 0.38%. For `O=C(N/N=C/c1ccccc1O)C1CCCC1`, the inhibition was 44.9% (active).

Consider `Oc1ccc(/C=N/N(Cc2ccccc2)c2ccccc2)cc1`, for which the inhibition is 13.8%. Next, `C=CCC(CC=C)(C(N)=O)c1ccccc1`: -5.36%; `O=C(CCN1C(=O)C2C3CCC(C3)C2C1=O)Nc1ccc(Cl)cc1Cl` (centres undefined): 5.46%. To `CC(C)OC(=O)c1ccc(COc2ccc3ccc(=O)oc3c2)o1` belongs 32.9%; to `NC(=O)Cn1cc(/C=N\NS(=O)(=O)c2ccccc2)c2ccccc21`, -17.8%; to `O=C(NNC(=S)NC1CC2CCC1C2)c1ccc(Cl)cc1` (centres undefined), 62.7% (active). To `CCN1CCCC1Cn1cnc2c([nH]c3cc(OC)ccc32)c1=O` (centres undefined) belongs 1.83%.

In the case of `CCOC(=O)[C@]12CCC=C1N(Cc1ccco1)C(=O)[C@H](CC(=O)NCc1cccc(C(F)(F)F)c1)C2`, the inhibition was 5.67%.

As to `O=C(OCc1ccccc1)N1CCC2CC1c1cc(N3CCN(S(=O)(=O)c4cc(Cl)cc(Cl)c4)CC3)ccc12` (centres undefined), the inhibition was 19.3%.

On to `Cc1ccc(O)c(/C=N/NC(=O)COc2ccc3c(C)cc(=O)oc3c2)c1`, for which the inhibition is 17%. In the case of `Cc1ccc(CSCC(=O)N(C)CC(=O)Nc2ccc(C)cc2)cc1`, the inhibition was 5.66%. On to `COc1ccc(NC(=O)C2=NNC(=O)CC2)cc1S(=O)(=O)N1CCCCC1`, for which the inhibition was -1.74%. To `Cc1cccc(N)c1SC1CCCCC1O` (centres undefined) belongs 6.45%; to `NC(=O)C1(N2CCCCC2)CCN(C(=O)c2ccc(C#Cc3ccccc3)o2)CC1`, -13.2%. For `O=C1c2ccccc2S(=O)(=O)c2cc(N3CCN(c4ccccn4)CC3)ccc21`, the inhibition is -31.5%.

For `COc1cc(/C(=C/c2ccccc2)c2ccccc2)c2c(c1)oc1ccccc12`, the inhibition was 49.4% (active). To `COc1ccc(CNC(=O)C(=O)N2CCC3(CC2)OCCN3S(=O)(=O)c2ccc(C)cc2)cc1` belongs 4.54%; to `O=C(C1CC1)N1N=C(c2ccc(Br)cc2)CC1(O)C(F)(F)F` (centres undefined), -17%. To `COc1cc(F)c(C2=CC(=O)CC(C)(C)C2)cc1F` belongs -23.8%; to `OC(COCc1ccco1)CN1CCN(c2ccccc2)CC1` (centres undefined), -1.36%; to `CCOc1cc(C2C(C(=O)OC)=CN(C3CCCC3)C=C2C(=O)OC)cc(Br)c1O`, -306%.

Consider `CC(C)(C)NS(=O)(=O)CC12CCC(CC1=O)C2(C)C` (centres undefined), for which the inhibition is 4.11%. Next, `CCOCCCNC(=O)C(NC(=O)CNC(=O)c1ccccc1)c1ccc(OC)cc1` (centres undefined): 0.37%; `C=CCn1c(COc2cccc3cccnc23)nnc1SCC(=O)OC`: 46.5% (active). Turning to `CN(C)c1ccc(/C=N/Nc2cc(N3CCOCC3)nc(N3CCOCC3)n2)cc1`, the inhibition is 53.4% (active). Next, `O=C(NCc1cccc(Cl)c1)C1CCC(=O)N(C2CC2)C1` (centres undefined): -4.68%; `O=S(=O)(Nc1ccccn1)c1cccc(S(=O)(=O)c2ccc(Cl)cc2)c1`: -0.91%. Next, `Cc1ccc(S(=O)(=O)NCCc2nnc3ccc(SCc4cccnc4)nn23)cc1`: -3.01%; `CNC(=S)NNC(=O)c1oc2nc(-c3ccccc3)cc(-c3ccco3)c2c1N`: 29.8%; `CCN(CC)CCCN1C(=O)C(=O)/C(=C(/O)c2c(C)nc3ccccn23)C1c1ccc(C)o1` (centres undefined): -7.73%. To `O=C1c2cccc3cccc(c23)N1CN1CCN(c2ccccn2)CC1` belongs 38.1% (active). As to `CCOC(=O)c1cnn(Cc2ccccc2Cl)c1N`, the inhibition was 4.25%.

As for `O=C(N/N=C/c1ccsc1)c1cc(O)cc(O)c1`, the inhibition is -1.8%.

Broadly, the inhibition is the relative decrease from the control value, in per cent.
